The record followed here is PubChem BioAssay (EPA / NIEHS).

Inconclusive results are not listed. Where a structure was tested more than once in an assay, its records may differ in their call. Active and inactive are the calls of the source. The calls were made as follows, unless noted: active = hit-call score of the fitted dose curve at least 0.9, where 1 is the maximum; inactive = score below 0.9.

Read-out in assay [1]: Monokine induced gamma interferon (MIG), CXCL9 (gene 4283)
The assay can be described thus: BSK_3C_MIG: BioMAP Diversity Plus: 3C Assay for Monokine induced gamma interferon (MIG) Biomarker Activity (AID 2283021).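 As to AC50: MIG protein level measured by immunoassay in the treated endothelial cultures.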 The settings on record: primary human endothelial cells (HUVEC); actives raise or lower the signal. Summed up:
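ELISA-measured MIG in dosed HUVEC 3C cultures at 24 h, analysed by bidirectional fitting with DMSO defining baseline activity.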

In assay [2] the target is human Vitamin D Receptor (VDR), VDR (gene 7421) (UniProt P11473). In words: ATG_VDR_TRANS: Attagene TRANS-FACTORIAL HepG2 Assay for human Vitamin D Receptor (VDR) (AID 2283022; active = hit-call score of the fitted dose curve at least 0.9, where 1 is the maximum). In short, it runs like this:
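Multiplexed TRANS reporter in HepG2; 24 h treatment; reporter mRNA by RT-PCR plus capillary electrophoresis; upregulation scored relative to DMSO.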

Assay [3] in a line: BSK_3C_SRB: Viability Assessment in the BioMAP Diversity Plus: 3C Assay (AID 2283023).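 Also: cells read 24 h after compound dosing; fitted both ways against DMSO so a hit may be signal rise or drop.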 To be noted: primary human endothelial cells (HUVEC). Summed up: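 Overt cytotoxicity is gauged in parallel confluent HUVEC cultures by SRB total-protein staining at the time of biomarker measurement, 24 h after dosing. Gain or loss of signal is fitted versus DMSO.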
Read-out in assay [4]: Matrix Metallopeptidase 1 (MMP1), MMP1 (gene 4312)
In words: BSK_BE3C_MMP1: BioMAP Diversity Plus: BE3C Assay for Matrix Metallopeptidase 1 (MMP1) Biomarker Activity (AID 2283024). To be noted: primary human bronchial epithelial cells; actives raise or lower the signal. In short, it runs like this:
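In this multiplexed primary-cell system, human bronchial epithelium received chemicals for 24 h before an ELISA for MMP1. Values reflect bidirectional fits normalised to the DMSO baseline.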

Read-out in assay [5]: Pselectin, SELP (gene 6403)
In words: BSK_4H_Pselectin: BioMAP Diversity Plus: 4H Assay for Pselectin Biomarker Activity (AID 2283026). The settings on record: primary human endothelial cells (HUVEC); actives raise or lower the signal. In short, it runs like this: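 Bidirectional fits against DMSO gave the endpoint. Cells: primary human umbilical vein endothelium, chemical-treated for 24 h before ELISA detection of P-selectin.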

Assay [6] is described as follows: BSK_4H_SRB: Viability Assessment in the BioMAP Diversity Plus: 4H Assay (AID 2283027).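 Also: cells exposed to compound for 24 h before staining.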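 As to AC50: curves fitted both ways versus DMSO so AC50 may be loss or gain.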 To be noted: primary human endothelial cells (HUVEC). Summed up:
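HUVEC, 24 h post-dose; 10% TCA fix, 0.1% SRB stain, A560 nm. Total protein = overt cytotoxicity, parallel to biomarker read. Bidirectional fit vs DMSO baseline.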

Assay [7] can be described thus: BSK_BE3C_SRB: Viability Assessment in the BioMAP Diversity Plus: BE3C Assay (AID 2283028).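 As to AC50: fitted both ways so AC50 may mark signal gain or loss versus DMSO.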 The settings on record: primary human bronchial epithelial cells. In short, it runs like this: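 SRB total-protein staining (0.1%, after TCA fixation) of chemically dosed human bronchial epithelial primary cells at 24 h; DMSO serves as the negative control for bidirectional curve fitting.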

Read-out in assay [8]: Thrombomodulin, THBD (gene 7056)
The assay can be described thus: BSK_3C_Thrombomodulin: BioMAP Diversity Plus: 3C Assay for Thrombomodulin Biomarker Activity (AID 2283029). The settings on record: primary human endothelial cells (HUVEC); actives raise or lower the signal. In short, it runs like this:
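In a multiplexed primary-cell system, human umbilical vein endothelium received chemical and was assayed 24 h later for thrombomodulin by ELISA. Parallel cultures were SRB-stained (0.1% SRB after 10% TCA fixation, read at 560 nm) to flag cytotoxicity.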

Read-out in assay [9]: Urokinase-type plasminogen activator receptor (uPAR), PLAUR (gene 5329)
In words: BSK_4H_uPAR: BioMAP Diversity Plus: 4H Assay for Urokinase-type plasminogen activator receptor (uPAR) Biomarker Activity (AID 2283030). The settings on record: primary human endothelial cells (HUVEC); actives raise or lower the signal. In short, it runs like this:
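Endpoint derived via bidirectional curve fitting against DMSO baseline; readout was ELISA detection of uPAR on umbilical vein endothelial cells at 24 h post-treatment, with SRB-stained parallel cultures assessing cytotoxicity.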

Read-out in assay [10]: Vascular endothelial growth factor receptor 2 (Homo sapiens) (UniProt P35968)
In words: BSK_4H_VEGFRII: BioMAP Diversity Plus: 4H Assay for Vascular endothelial growth factor receptor 2 (VEGFR2) Biomarker Activity (AID 2283031). The settings on record: primary human endothelial cells (HUVEC); actives raise or lower the signal. In short, it runs like this:
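In this multiplexed HUVEC system, biomarker ELISA was performed after 24 h chemical exposure. Parallel SRB staining (TCA fixation, 560 nm) tracked cytotoxicity; DMSO served as baseline.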

Read-out in assay [11]: Human Leukocyte Antigen - DR isotype (HLADR), HLA-DRA (gene 3122)
In words: BSK_BE3C_HLADR: BioMAP Diversity Plus: BE3C Assay for Human Leukocyte Antigen - DR isotype (HLADR) Biomarker Activity (AID 2283032). The settings on record: primary human bronchial epithelial cells; actives raise or lower the signal. In short, it runs like this: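 BioMAP BE3C format: human bronchial epithelium, 24 h compound treatment, ELISA detection of HLA-DR, with bidirectional analysis relative to DMSO.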

Read-out in assay [12]: Vascular cell adhesion molecule 1 (VCAM1), VCAM1 (gene 7412)
The assay can be described thus: BSK_4H_VCAM1: BioMAP Diversity Plus: 4H Assay for Vascular cell adhesion molecule 1 (VCAM1) Biomarker Activity (AID 2283033).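 As to outcome: cell-surface VCAM-1 protein measured by ELISA.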 To be noted: primary human endothelial cells (HUVEC); actives raise or lower the signal. In short, it runs like this:
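In this human endothelial (HUVEC) system, biomarker ELISA was run 24 h after compound addition, and total protein in parallel wells was assessed by SRB at 560 nm; DMSO served as negative control.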

Read-out in assay [13]: Interferon-gamma inducible Protein 10 (IP10), CXCL10 (gene 3627)
In words: BSK_BE3C_IP10: BioMAP Diversity Plus: BE3C Assay for Interferon-gamma inducible Protein 10 (IP10) Biomarker Activity (AID 2283034). To be noted: primary human bronchial epithelial cells; actives raise or lower the signal. In short, it runs like this:
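BE3C cells (human bronchial epithelial, primary); 24 h exposure; ELISA for IP-10; DMSO-referenced bidirectional fit.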

Read-out in assay [14]: Monokine induced gamma interferon (MIG), CXCL9 (gene 4283)
In words: BSK_BE3C_MIG: BioMAP Diversity Plus: BE3C Assay for Monokine induced gamma interferon (MIG) Biomarker Activity (AID 2283035).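 As to outcome: MIG protein measured by ELISA in BE3C cultures after 24 h of dosing.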 The settings on record: primary human bronchial epithelial cells; actives raise or lower the signal. Summed up: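 Dose cells (human primary bronchial epithelial), incubate 24 h, quantify MIG by ELISA, then fit concentration–response in both directions relative to DMSO control.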

Read-out in assay [15]: Plasminogen activator inhibitor-1 (PAI1), SERPINE1 (gene 5054)
In words: BSK_BE3C_PAI1: BioMAP Diversity Plus: BE3C Assay for Plasminogen activator inhibitor-1 (PAI1) Biomarker Activity (AID 2283037). To be noted: primary human bronchial epithelial cells; actives raise or lower the signal. In short, it runs like this:
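In this multiplexed primary-cell system, bronchial epithelial cells receive test chemical and are sampled at 24 h. PAI-1 is read by ELISA, with DMSO serving as negative control for bidirectional fitting.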

Read-out in assay [16]: urokinase plasminogen activator (uPA), PLAU (gene 5328)
The assay can be described thus: BSK_BE3C_uPA: BioMAP Diversity Plus: BE3C Assay for urokinase plasminogen activator (uPA) Biomarker Activity (AID 2283038).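 As to outcome: uPA protein level quantified by ELISA in cell cultures; uPA read one day after compound addition.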 The settings on record: primary human bronchial epithelial cells; actives raise or lower the signal. Summed up:
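Using confluent primary human lung bronchial epithelial cultures, we dosed chemicals, waited 24 h, then ran a uPA ELISA, fitting bidirectionally against DMSO.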

Read-out in assay [17]: Urokinase-type plasminogen activator receptor (uPAR), PLAUR (gene 5329)
The assay can be described thus: BSK_BE3C_uPAR: BioMAP Diversity Plus: BE3C Assay for Urokinase-type plasminogen activator receptor (uPAR) Biomarker Activity (AID 2283039).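 As to outcome: uPAR protein level measured by ELISA on the cells; cells exposed to compound for one day before measurement.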 The settings on record: primary human bronchial epithelial cells; actives raise or lower the signal. Summed up:
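Chemically treated human bronchial epithelial cells (lung primary) are assayed for uPAR by ELISA after 24 h, with data fitted in both directions using DMSO as negative control.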

Read-out in assay [18]: Interleukin-6 (IL6), IL6 (gene 3569)
In words: BSK_CASM3C_IL6: BioMAP Diversity Plus: CASM3C Assay for Interleukin-6 (IL6) Biomarker Activity for (AID 2283040). The settings on record: primary human coronary artery smooth muscle cells; actives raise or lower the signal.

Assay [19] in a line: BSK_3C_Vis: BioMAP Diversity Plus: 3C Assay for Morphology Visualization (AID 2283025).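 Also: fitted both ways so gain or loss versus DMSO counts.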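 As to AC50: light microscopy image of cell morphology used as background control.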 To be noted: primary human endothelial cells (HUVEC). Summed up:
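Light-microscopy morphology readout, 24 h exposure, human primary umbilical vein endothelium; analysed relative to DMSO with bidirectional fitting.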

Read-out in assay [20]: Transforming growth factor beta 1 (TGFb1), TGFB1 (gene 7040)
In words: BSK_BE3C_TGFb1: BioMAP Diversity Plus: BE3C Assay for Transforming growth factor beta 1 (TGFb1) Biomarker Activity (AID 2283036;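 as to outcome: TGF-b1 protein level measured by ELISA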). The settings on record: primary human bronchial epithelial cells; actives raise or lower the signal. Summed up: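 TGF-b1 measured via ELISA, 24 h after chemical dosing of human bronchial epithelial cells (BE3C). Overt cytotoxicity assessed in parallel by SRB (0.1%, TCA-fixed, 560 nm); analysis bidirectional relative to DMSO.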

In general, AC50 refers to the concentration at which the activity in the assay is half-maximal.

Chain of human Vitamin D Receptor (VDR), VDR (gene 7421) (P11473 whole entry, looked up): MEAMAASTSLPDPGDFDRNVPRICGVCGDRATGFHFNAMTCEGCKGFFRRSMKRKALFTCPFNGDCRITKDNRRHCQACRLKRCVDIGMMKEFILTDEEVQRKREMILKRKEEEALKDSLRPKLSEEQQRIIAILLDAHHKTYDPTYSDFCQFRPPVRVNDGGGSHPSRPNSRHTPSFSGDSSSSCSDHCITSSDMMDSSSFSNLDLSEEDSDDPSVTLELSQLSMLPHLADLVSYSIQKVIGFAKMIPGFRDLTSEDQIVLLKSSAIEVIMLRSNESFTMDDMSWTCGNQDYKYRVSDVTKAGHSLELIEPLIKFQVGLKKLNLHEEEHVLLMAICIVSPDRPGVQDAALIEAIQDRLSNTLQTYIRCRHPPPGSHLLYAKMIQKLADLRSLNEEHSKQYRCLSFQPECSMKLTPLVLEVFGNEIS

Turning to `OC[C@H]1O[C@H](O[C@]2(CCl)O[C@H](CCl)[C@@H](O)[C@@H]2O)[C@H](O)[C@@H](O)[C@H]1Cl`, the result in [1], in assay [2], in [3], in assay [4], in [5] and in assay [6] was inactive. The outcome in assay [7], in assay [8], in [9], in [10], in assay [11] and in assay [12] was inactive. Besides, the outcome in assay [13], in [14], in [15], in assay [16], in assay [17] and in assay [18] was inactive.

For `CCn1c2ccccc2c2cc(N)ccc21`, the outcome in assay [1], in assay [3], in [4], in assay [6], in assay [7] and in [8] was inactive. The result in [10], in assay [12], in assay [13], in assay [14], in assay [20] and in [16] was inactive. For the same compound, the result in assay [17] and in assay [18] was inactive. In addition, the AC50 in assay [19] is 8800 nM (active); in assay [5], 1230 nM (active); in [9] it was 152 nM (active); in assay [11], 2240 nM (active); in assay [15], 3970 nM (active).

Consider `CC(C)Oc1ccccc1O`, for which the outcome in assay [1], in assay [3], in assay [4], in assay [19], in assay [5] and in assay [6] was inactive. Moreover, the outcome in [7], in assay [8], in [9], in assay [10], in [11] and in assay [12] was inactive. Moreover, the result in assay [13], in [14], in assay [20], in assay [15], in assay [16] and in [17] was inactive. Also, in assay [18], the outcome was inactive.

Regarding `CCC(=O)OCc1ccccc1`, the outcome in assay [1], in [2], in [3], in [4], in assay [5] and in assay [6] was inactive. Besides, the result in assay [7], in assay [8], in [9], in assay [10], in assay [11] and in assay [12] was inactive. Further, the result in assay [13], in assay [14], in [15], in [16], in assay [17] and in assay [18] was inactive.

Consider `O=C1OC2(c3cc(Br)c(O)c(Br)c3Oc3c2cc(Br)c(O)c3Br)c2c(Cl)c(Cl)c(Cl)c(Cl)c21`, for which the AC50 in assay [1] was 16300 nM (active); in [3], 3570 nM (active); in assay [4] it was 546 nM (active); in assay [19] it was 8630 nM (active); in assay [5], 2190 nM (active); in assay [6] it was 3510 nM (active). The AC50 was 608 nM (active) in assay [7]; 13200 nM (active) in assay [8]; 1340 nM (active) in [9]; 560 nM (active) in assay [11]; 4230 nM (active) in assay [12]; 818 nM (active) in assay [13]. The AC50 in [14] is 2490 nM (active); in assay [20] it was 587 nM (active); in [15], 563 nM (active); in assay [16] it was 736 nM (active); in assay [17], 840 nM (active). The compound was called inactive in assay [2] and in assay [18].

Consider `C#C[C@]1(O)CC[C@H]2[C@@H]3CCC4=Cc5oncc5C[C@]4(C)[C@H]3CC[C@@]21C`, for which the outcome in assay [1], in [4], in assay [7], in assay [8], in assay [10] and in assay [11] was inactive. Also, the outcome in assay [14], in assay [20], in assay [15], in assay [16], in [17] and in assay [18] was inactive. The AC50 in [3] is 3970 nM (active); in assay [19] it was 37500 nM (active); in assay [5] it was 35200 nM (active); in assay [6], 7330 nM (active); in [9], 3970 nM (active); in assay [12] it was 30100 nM (active). Also, in [13], the AC50 is 31200 nM (active).

As for `CC[Si](OC(C)=O)(OC(C)=O)OC(C)=O`, the result in assay [1], in assay [2], in [3], in assay [4], in assay [5] and in [6] was inactive. Moreover, the result in assay [7], in assay [8], in assay [9], in assay [10], in assay [11] and in [12] was inactive. In addition, the result in assay [13], in assay [14], in [15], in [16], in assay [17] and in [18] was inactive. In addition, the AC50 in [12] was 195 nM (active).
